Common to all, as to experiment: qHTS profiling for inhibitors of Plasmodium falciparum proliferation (AID 504749); further: nearly all actives have a fitted effect of over 60% in size
Holding throughout (conditions): P. falciparum in erythrocytes, SYBR Green DNA, 72 h; series mostly up to 28.7 µM
On the technique in general: Quantitative high-throughput screening tests each substance at several concentrations.

The subject of test [1] is P94_40. An outline of the steps:
(§1)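 P. falciparum-infected erythrocytes (0.3% parasitemia, 2.5% hematocrit final) were exposed to compounds for 72 h at 37 C in 5% CO2, then lysed with SYBR Green buffer overnight at room temperature; parasite DNA fluorescence was normalized to artemisinin and DMSO controls.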

Test [2] deals with PAD. An outline of the steps:
as §1

The test system of test [3] is PC15. An outline of the steps:
as §1

Test [4] deals with PC26. The gist of the method: as §1
The subject of test [5] is PC49. The gist of the method: as §1
The test system of test [6] is SC27B. The gist of the method: as §1
In test [7] the test system is TAB109. The gist of the method:
as §1

Test [8] concerns TAB113. The gist of the method: as §1
Test [9] deals with TAB165. An outline of the steps:
as §1

Test [10] has as its system W2. An outline of the steps: as §1

The structures appear in SMILES notation. Results filed as inconclusive are left out. Activity calls are given as the source filed them. The call rests on the fitted dose curve; in most records, active means well fitted inhibition curve with a large enough effect; inconclusive means small, poorly fitted or top-dose-only effect; inactive means flat fitted curve, though single readings scatter.

Data on 22 compounds can be found in PubChem BioAssay (NCATS).
Potency means the concentration at half of the fitted maximal effect.

Take `Cc1c(C(N)=O)cc([N+](=O)[O-])cc1[N+](=O)[O-]`: the Potency result in test [1], in test [2], in test [3], in test [4], in [5] and in [6] was “inactive” throughout. Moreover, the Potency entry in test [7], in test [8] and in test [9] was “inactive” in each case.

`Cc1c(C)n(Cc2ccccc2)c2ccc(C(=O)OCCN(C)C)cc12`: the Potency entry in test [1], in test [2], in test [3], in test [4], in test [5] and in test [6] was “inactive” in each case. Also, the Potency result in [7], in test [8] and in [9] was “inactive” throughout.

With `O=C(Nc1ccc(Cl)c(Cl)c1)C1CC1`, the Potency result in [1], in [2], in test [3], in test [4], in [5] and in [6] was “inactive” throughout. Besides, the Potency result in [7], in [8], in test [9] and in [10] was “inactive” in each case.

In the case of `CCOC(=O)OC(C)OC1=C(C(=O)Nc2ccccn2)N(C)S(=O)(=O)c2ccccc21` (stereo not drawn), the Potency entry in [1], in test [2], in test [3], in test [4], in test [5] and in test [6] was “inactive” throughout. Further, the Potency entry in [7], in [8] and in test [9] was “inactive” in each case.

On to `N[C@H](Cc1c[nH]c2ccccc12)C(=O)O`, for which the Potency entry in test [1], in test [2], in [3], in test [4], in [5] and in test [6] was “inactive” throughout. The Potency entry in [7], in [8], in [9] and in test [10] was “inactive” each time.

`CCCCN1CCCC1C(=O)Nc1c(C)cc(C)cc1C` (stereo not drawn): the Potency entry in [1], in test [2], in [3], in test [4], in [5] and in test [6] was “inactive” each time. In addition, the Potency entry in test [7], in test [8] and in test [9] was “inactive” in each case.

For `CC(=O)Oc1ccc(C(c2ccc(OC(C)=O)cc2)c2ccccn2)cc1`, the Potency result in [1], in [2], in test [3], in test [4], in test [6] and in test [7] was “inactive” throughout. The Potency result in test [8], in [9] and in test [10] was “inactive” throughout. Further, the Potency in [5] is 7.08 µM (active).

As to `CCN1CCCC1=O`, the Potency result in [1], in test [2], in test [3], in test [4], in test [5] and in test [6] was “inactive” throughout. In addition, the Potency result in [7], in [8], in test [9] and in test [10] was “inactive” each time.

Take `C[C@]12CC[C@@H]3c4ccc(O)cc4CC[C@H]3[C@@H]1CC[C@@H]2O`: the Potency entry in test [1], in [2], in test [3], in test [4], in test [5] and in test [6] was “inactive” throughout. In addition, the Potency result in test [7], in [8], in [9] and in test [10] was “inactive” in each case.

For `CCOc1ccc(NC(=O)CC(C)O)cc1` (stereo not drawn), the Potency result in test [1], in test [2], in [3], in [4], in [5] and in test [6] was “inactive” in each case. Besides, the Potency entry in [7], in [8] and in [9] was “inactive” throughout.

Regarding `Cc1c(C)n(CCN(C)C)c2ccc(C(=O)OCCN(C)C)cc12`, the Potency result in test [1], in test [2], in test [3], in test [4], in test [5] and in test [6] was “inactive” each time. The Potency entry in [7], in [8] and in test [9] was “inactive” in each case.

For `CCCCOc1ccc(C(=O)CCN2CCCCC2)cc1`, the Potency result in [1], in test [2], in test [3], in [4], in test [5] and in test [6] was “inactive” in each case. The Potency result in test [7], in test [8] and in test [9] was “inactive” in each case.

`Cc1c(F)c(N2CCNC(C)C2)cc2c1c(=O)c(C(=O)O)cn2C1CC1` (stereo not drawn): the Potency result in test [1], in test [2], in test [3], in test [4], in test [5] and in [6] was “inactive” each time. Also, the Potency entry in test [7], in test [8], in test [9] and in [10] was “inactive” each time.

With `CCCN1CCCC[C@H]1C(=O)Nc1c(C)cccc1C`, the Potency result in [1], in [2], in [3], in [4], in [5] and in test [6] was “inactive” throughout. For the same compound, the Potency result in test [7], in test [8] and in test [9] was “inactive” each time. Further, the Potency in test [10] is 4.78 µM (active).

With `COc1cccc(CCc2ccccc2OCC(CN(C)C)OC(=O)CCC(=O)O)c1` (stereo not drawn), the Potency in test [1] is 4.47 µM (active); in [2], 3.55 µM (active); in test [3] it was 5.01 µM (active); in test [4], 3.79 µM (active); in test [5], 3.16 µM (active); in test [6], 5.01 µM (active). Also, the Potency was 4.47 µM (active) in test [7], 5.62 µM (active) in [8], 4.47 µM (active) in [9] and 0.757 µM (active) in test [10].

On to `COC(=O)[C@@H]1CC2=CC(=O)CC[C@]2(C)[C@@]23O[C@@H]2C[C@@]2(C)[C@@H](CC[C@@]24CCC(=O)O4)[C@H]13`, for which the Potency result in test [1], in [2], in [3], in test [4], in test [5] and in test [6] was “inactive” in each case. Moreover, the Potency result in test [7], in test [8], in test [9] and in test [10] was “inactive” throughout.

`Nc1cc(Cl)c(NC2=NCCN2)c(Cl)c1`: the Potency result in [1], in test [2], in test [3], in [4], in test [5] and in test [6] was “inactive” throughout. Besides, the Potency entry in [7], in test [8], in test [9] and in [10] was “inactive” each time.

In the case of `Cc1ncc(CSSCc2cnc(C)c(O)c2CO)c(CO)c1O`, the Potency result in test [1], in test [2], in test [3], in test [4], in test [5] and in test [6] was “inactive” in each case. The Potency result in test [7], in test [8], in test [9] and in [10] was “inactive” in each case.

For `CCC(C(=O)OCCN(CC)CC)c1ccccc1` (stereo not drawn), the Potency entry in test [1], in test [2], in [3], in test [4], in [5] and in test [6] was “inactive” throughout. Besides, the Potency entry in test [7], in test [8] and in test [9] was “inactive” each time. In addition, the Potency in test [10] is 15.1 µM (active).

With `CCOC(=O)n1ccn(C)c1=S`, the Potency entry in [1], in test [2], in [3], in test [4], in test [5] and in test [6] was “inactive” throughout. Also, the Potency result in [7], in test [8], in test [9] and in [10] was “inactive” throughout.

Take `CCCCCCc1ccc(O)cc1O`: the Potency entry in [1], in test [2], in test [3], in test [4], in test [5] and in test [6] was “inactive” throughout. Moreover, the Potency entry in test [7], in test [8], in [9] and in test [10] was “inactive” in each case.

For the compound `O=C1c2ccccc2C(=O)C1c1ccccc1`, the Potency result in test [1], in [2], in test [3], in [4], in [5] and in test [6] was “inactive” each time. The Potency entry in test [7], in [8], in [9] and in test [10] was “inactive” throughout.
